Screening results as filed in PubChem.
A selection: hits, their analogues and other compounds. The true share with any hit is near 1.6%.
KCNQ2 block: KCNQ2 (rat) channel inhibition; O88943; CHO-K1 KCNQ2, FluxOR thallium flux, 20 min; hits give low values; B-score at 10 µM; 310,000 tested, 1.1% active;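 active = fluorescence ratio B-score at most minus 3 library SDs, with starting brightness B-score within 2 library SDs, cut at about -5.5 in these data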
Target sequence (O88943 whole entry, looked up): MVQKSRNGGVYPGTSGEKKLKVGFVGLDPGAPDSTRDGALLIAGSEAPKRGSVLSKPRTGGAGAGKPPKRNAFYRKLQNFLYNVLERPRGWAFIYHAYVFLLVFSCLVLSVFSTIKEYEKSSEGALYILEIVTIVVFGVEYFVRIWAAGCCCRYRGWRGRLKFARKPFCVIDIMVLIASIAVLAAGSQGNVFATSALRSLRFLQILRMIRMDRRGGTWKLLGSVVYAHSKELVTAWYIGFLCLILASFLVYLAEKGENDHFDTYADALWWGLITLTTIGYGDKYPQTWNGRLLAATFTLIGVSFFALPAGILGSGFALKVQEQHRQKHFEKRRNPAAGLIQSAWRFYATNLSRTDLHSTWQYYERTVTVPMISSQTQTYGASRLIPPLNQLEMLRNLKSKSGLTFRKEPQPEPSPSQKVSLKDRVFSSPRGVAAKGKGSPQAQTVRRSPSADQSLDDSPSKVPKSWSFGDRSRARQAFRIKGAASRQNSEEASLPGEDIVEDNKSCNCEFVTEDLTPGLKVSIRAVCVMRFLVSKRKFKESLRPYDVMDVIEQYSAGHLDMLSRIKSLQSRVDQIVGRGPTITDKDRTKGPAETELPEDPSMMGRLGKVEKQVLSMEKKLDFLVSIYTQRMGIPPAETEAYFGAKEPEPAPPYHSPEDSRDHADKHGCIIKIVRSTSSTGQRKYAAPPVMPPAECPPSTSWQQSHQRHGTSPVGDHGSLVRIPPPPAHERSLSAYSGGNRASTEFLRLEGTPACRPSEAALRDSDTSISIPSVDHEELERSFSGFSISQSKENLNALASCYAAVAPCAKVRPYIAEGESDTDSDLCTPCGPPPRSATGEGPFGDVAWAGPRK
KCNQ2 enhance: KCNQ2 (rat) channel potentiation; AID 2239; 310,000 tested, 0.54% active; B-score at 10 µM; CHO-K1 KCNQ2, FluxOR thallium flux fluorescence; hits give high values;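 active = fluorescence ratio B-score at least 3 SD of library B-scores, with initial fluorescence B-score within 3 of them, cut at about 5.3 in these data; same plate scores as AID 2156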;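 also: B-score of peak minus minimum over baseline fluorescence ratio after K+ and Tl+ stimulus; positive B-score means potentiation of KCNQ2 with more thallium influx and brighter signal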
KCNQ2 inh conf: rat KCNQ2 channel inhibition, confirmatory screen; AID 493025; shares compounds with KCNQ2 block; activity change, negative = inhibition, % at 10 µM; 1,000 tested, 57% active; KCNQ2-expressing cells, thallium flux; hits give low values
KCNQ1 spec: selectivity of KCNQ2 inhibitors against human KCNQ1. shares compounds with KCNQ2 block. KCNQ1-expressing cells, FluxOR thallium flux fluorescence; hits give low values. activity change, negative = inhibition, % at 10 µM. 1,000 tested, 15% active;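 active = activity change at least 3 SD of negative controls below their mean in both duplicate wells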;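 also: CHO cells stably transfected with KCNQ1 and depolarized by potassium stimulus; peak minus minimum fluorescence over baseline after thallium addition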
CHO Tl ctr: counter-screen for KCNQ2 inhibitors: effect in parental CHO cells; shares compounds with KCNQ2 block; thallium flux counter-screen; hits give low values; activity change, % at 10 µM; 1,000 tested, 14% active
KCNQ2 inh confirm: rat KCNQ2 inhibition confirmed by electrophysiology. KCNQ2-expressing cells, automated patch clamp current. calls only at 10 µM. 550 tested, 49% active. shares compounds with KCNQ2 block
Kir21 confirm: confirmation of mouse Kir2.1 potassium channel inhibitors; shares compounds with KCNQ2 enhance; Kir2.1-expressing cells, FluxOR thallium flux fluorescence; hits give low values; Tl flux remaining, % of negative control (hits give low values), % at 10 µM; 2,300 tested, 41% active; AID 2032;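 active = Primary-screen hit whose thallium flux fell at least 3 control SD below untreated wells in both duplicates, with normal baseline fluorescence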
HEK293 ctr: parental HEK293 activity in Kir2.1 inhibitor counter-screen | shares compounds with KCNQ2 enhance | parental HEK293 cells, FluxOR thallium flux fluorescence; 0% = unstimulated blank wells | FluxOR signal as % of negative control (100 = no effect), % at 10 µM | 2,300 tested, 19% active;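 active = dye signal at least 3 control SD above or below untreated wells in both duplicates, raw fluorescence within 3, either direction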;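 also: percent is based on the flux ratio of peak minus minimum fluorescence over baseline F0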
Of the large screens only hits and unclear results are named; the others gave an inactive call (follow-up assays come after a bar, where shown); ! = not active in a repeat. Unless noted, no rule for the calls is given here.

O=C(Nc1ccccc1N1CCCC1)c1ccc(Cl)cc1Cl	none (no result: KCNQ2 enhance)
Cc1cccc(-c2cc(C(=O)N3CCCc4ccccc43)c3ccccc3n2)c1	KCNQ2 block -6.8 | KCNQ2 inh conf -40% | KCNQ1 spec -42% | CHO Tl ctr -34% | KCNQ2 inh confirm inactive
Cc1ccc(S(=O)(=O)N(C)CC(O)Cn2c3ccccc3c3ccccc32)cc1 (stereo not given)	none (no result: KCNQ2 enhance)
CCOc1ccc2oc(C(=O)N3CCN(c4ccccc4OCC)CC3)c(C)c2c1	KCNQ2 block -9.78 | KCNQ2 inh conf inactive | KCNQ1 spec inactive | CHO Tl ctr inactive
Cc1nn(-c2ccccc2)c(/N=C/c2ccccc2O)c1-c1ccccc1	KCNQ2 block -10.8 | KCNQ2 inh conf -43.0% | KCNQ1 spec -50.5% | CHO Tl ctr -43.0% | KCNQ2 inh confirm inactive
O=C(COc1ccccc1F)N1CCCc2ccccc21	none
O=C(COc1ccccc1)N(Cc1ccco1)c1ccc(O)cc1	none (no result: KCNQ2 enhance)
O=C(NNC(=S)NCc1ccccc1)c1ccc(Br)o1	none (no result: KCNQ2 enhance)
Cc1ccccc1OCc1n(CC(=O)OC2CC(C)CCC2C(C)C)c2ccccc2[n+]1C (stereo not given)	KCNQ2 block -10.9 | KCNQ2 inh conf -39.5%! | KCNQ1 spec inactive | CHO Tl ctr inactive | KCNQ2 inh confirm active | Kir21 confirm 14.0% | HEK293 ctr inactive
O=C(OCCN1CCOCC1)c1ccc2c(c1)OCCO2	none (no result: KCNQ2 enhance)
CCn1cc(CCCC(=O)NCc2ccc(OC)cc2)c2ccccc21	none (no result: KCNQ2 enhance)
COc1cc(NC(=O)CN2C(=O)COc3ccc(S(=O)(=O)N4CCOCC4)cc32)cc(OC)c1	none (no result: KCNQ2 enhance)
O=C(CN1CCN(c2ccccn2)CC1)Nc1ccccc1Br	none (no result: KCNQ2 enhance)
CCc1ccc(C(O)(CNCc2ccccc2)c2ccccc2)cc1 (stereo not given)	KCNQ2 block -6.91 | KCNQ2 inh conf -32.0% | KCNQ1 spec -35.5% | CHO Tl ctr -28.5% | KCNQ2 inh confirm inactive | Kir21 confirm 69.0% | HEK293 ctr inactive
N#Cc1nc(COc2ccc(F)cc2)oc1N1CCC(Cc2ccccc2)CC1	KCNQ2 block -8.86 | KCNQ2 inh conf -41.5% | KCNQ1 spec -42.0% | CHO Tl ctr -32.5% | KCNQ2 inh confirm inactive
CC(C)Cn1cc(C(=O)N2CCOCC2)c2c3ccccc3n(C)c2c1=O	none (no result: KCNQ2 enhance)
CN1/C(=C\C(=O)c2cncc(Br)c2)C(C)(C)c2ccccc21	KCNQ2 block -8 | KCNQ2 inh conf -40% | KCNQ1 spec -43% | CHO Tl ctr -37% | KCNQ2 inh confirm inactive
CC(C)(C)c1cc(C(c2cccnc2)N2CCN(CCO)CC2)cc(C(C)(C)C)c1O (stereo not given)	KCNQ2 block -9.15 | KCNQ2 inh conf -26.0% | KCNQ1 spec inactive | CHO Tl ctr inactive | KCNQ2 inh confirm inactive
CCOC(=O)N1CCC(NC(=O)c2ccccc2C(=O)O)CC1	none
O=S(=O)(C/C(=C/CO)S(=O)(=O)c1ccccc1)c1ccccc1	KCNQ2 block -8 | KCNQ2 inh conf inactive | KCNQ1 spec inactive | CHO Tl ctr inactive
CN(Cc1cccnc1)Cc1c(C(=O)N2CCc3ccccc3C2)nc2ccc(Cl)cn12	none (no result: KCNQ2 enhance)
CC[C@@H](C)[C@H](CNC)NC[C@@H](Cc1cccc2ccccc12)NCCc1cccc(C(F)(F)F)c1	KCNQ2 block -8.48 | KCNQ2 inh conf -29.0% | KCNQ1 spec inactive | CHO Tl ctr inactive | KCNQ2 inh confirm inactive | Kir21 confirm 22.0% | HEK293 ctr inactive
CC(C)/C=C/CN1CCN(CCCc2ccccc2)C(CCO)C1 (stereo not given)	none (no result: KCNQ2 enhance)
CCC(C)(C)c1ccc(OCCCC[n+]2cccc(C)c2)c(C(C)(C)CC)c1	KCNQ2 block -8.45 | KCNQ2 inh conf inactive | KCNQ1 spec inactive | CHO Tl ctr inactive | Kir21 confirm 33.0% | HEK293 ctr inactive
COc1cc(OC)cc(N2C(=O)CSCC2=O)c1	none (no result: KCNQ2 enhance)
CCCN(CC(=O)Nc1ccccc1OC)C(=O)c1cc(-c2cccs2)nn1-c1ccccc1	KCNQ2 block -9.27 | KCNQ2 inh conf -32.0% | KCNQ1 spec inactive | CHO Tl ctr inactive | KCNQ2 inh confirm active
CC(CN1CCOCC1)OC(=O)c1ccccc1Cl (stereo not given)	none (no result: KCNQ2 enhance)
CCCCNC(=O)CNC(=S)N(Cc1ccc(C)cc1)Cc1ccco1	none
N#Cc1nc(COc2cccc(Cl)c2)oc1N1CCCC1	none (no result: KCNQ2 enhance)
O=C(NC(=S)Nc1cccnc1)c1ccccc1	none
O=C(COc1ccc(Cl)cc1)Nc1cc(NC(=O)COc2ccc(Cl)cc2)cc(C(=O)O)c1	none
COc1ccc(OCC(O)CNS(=O)(=O)c2cccs2)cc1 (stereo not given)	none
O=C(/C=C/c1cccnc1)c1ccc(O)cc1	none (no result: KCNQ2 enhance)
CC(=O)NC(C)c1nc2ccccc2n1CC(=O)NC(C)CCc1ccccc1 (stereo not given)	none (no result: KCNQ2 enhance)
Cc1nc(SCC(=O)Nc2nnc(C(C)C)s2)n[nH]1	none
Cc1ccccc1NC(=O)CN1CCc2ccccc2C1	none (no result: KCNQ2 enhance)
Clc1ccc(SCc2cn3ccsc3n2)cc1	none (no result: KCNQ2 enhance)
CN(NS(=O)(=O)c1ccc(F)cc1)c1ncc(C(F)(F)F)cc1Cl	none
CCOc1cc(/C=N/N=C(N)N)ccc1OCc1ccc(Cl)cc1	KCNQ2 block -10.2 | KCNQ2 inh conf inactive | KCNQ1 spec inactive | CHO Tl ctr inactive | Kir21 confirm 62.0% | HEK293 ctr inactive
O=C(/C=C/c1ccc(Cl)cc1)c1cccnc1	KCNQ2 block -7.58 | KCNQ2 inh conf -28.0% | KCNQ1 spec inactive | CHO Tl ctr inactive | KCNQ2 inh confirm inactive | Kir21 confirm 67.5% | HEK293 ctr inactive
O=C(CCN1C(=O)c2ccc(Br)cc2C1=O)NC1CCCCC1	none
COc1cc(C(=O)NCC(C)(C)CNC(=O)c2cc(OC)c(OC)c(OC)c2)cc(OC)c1OC	none
O=C(NCCO)/C(=C/c1ccc2c(c1)OCO2)NC(=O)c1ccc(Br)cc1	none (no result: KCNQ2 enhance)
CCN(CC(=O)Nc1c(F)cccc1F)C(=O)/C=C/c1cn(Cc2ccccc2)nc1-c1cccnc1	none
CCC1(C)OC(=O)NN(c2ccc(C)cc2)C1(C)O (stereo not given)	none
CC(=O)c1nnn(-c2nc(N)nc(N(c3ccccc3)c3ccccc3)n2)c1C	none
CCOC(=O)N1CCC(n2c(SCC(=O)NCCC3=CCCCC3)nc3ccccc3c2=O)CC1	KCNQ2 block -7.5 | KCNQ2 inh conf inactive | KCNQ1 spec inactive | CHO Tl ctr inactive
COc1ccc(C2C(C#N)=C(N)N(c3sc4c(c3C#N)CCCC4)C3=C2C(=O)CC(C)(C)C3)cc1 (stereo not given)	none (no result: KCNQ2 enhance)
